The campaign covered roughly 5,500 compounds. About 2,000 (36%) were called active. Roughly 18% stayed inconclusive and do not appear here. Cut-off read from the data, not from the text of the source: active = normalized growth mostly below about 0.91 (no sharp cut-off); inconclusive = no clear call, values can overlap the other calls; inactive = mostly above about 0.92. The list shows a part of the results.
Assay: chemical genetic growth profiling, strain panel (AID 1159580);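 note: tested at 20 µM; growth read once vehicle control cultures reached saturation at 30 °C; 1 = growth at the plate median or of vehicle wells; lower values mean less growth of the strain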
Conditions: growth OD

Measured: normalized growth

C[C@@H]1CC[C@@]2(OC1)O[C@H]1CC3C4CC[C@H]5C[C@@H](O)CC[C@]5(C)C4CC[C@]3(C)[C@H]1[C@@H]2C (stereo not given in full)
inactive: S. cerevisiae deletion strains, locus YJR066W, strain TOR1, stronger effect = lower value 0.945 | S. cerevisiae deletion strains, locus YJR075W, strain HOC1, stronger effect = lower value 0.981 | S. cerevisiae deletion strains, locus YKL009W, strain mrt4, stronger effect = lower value 0.991 | S. cerevisiae deletion strains, locus YKL068W, stronger effect = lower value 0.981 | S. cerevisiae deletion strains, locus YKL085W, strain MDH1 (second series), stronger effect = lower value 0.977 | S. cerevisiae deletion strains, locus YKL085W, strain MDH1, stronger effect = lower value 0.977 | S. cerevisiae deletion strains, locus YKL160W, strain elf1, stronger effect = lower value 0.996 | S. cerevisiae deletion strains, locus YKR001C, strain vps1, stronger effect = lower value 0.987 | S. cerevisiae deletion strains, locus YKR026C, strain gcn3, stronger effect = lower value 0.984 | S. cerevisiae deletion strains, locus YKR091W, strain srl3, stronger effect = lower value 0.986 | S. cerevisiae deletion strains, locus YLL001W, strain dnm1, stronger effect = lower value 1 | S. cerevisiae deletion strains, locus YLL026W, stronger effect = lower value 0.988 | S. cerevisiae deletion strains, locus YLL041C, strain sdh2, stronger effect = lower value 1 | S. cerevisiae deletion strains, locus YLR027C, strain aat2, stronger effect = lower value 0.988 | S. cerevisiae deletion strains, locus YLR039C, strain RIC1, stronger effect = lower value 1.01 | S. cerevisiae deletion strains, locus YLR058C, strain SHM2, stronger effect = lower value 0.991 | S. cerevisiae deletion strains, locus YLR102C, strain apc9, stronger effect = lower value 0.977 | S. cerevisiae deletion strains, locus YLR113W, strain HOG1, stronger effect = lower value 0.999 | S. cerevisiae deletion strains, locus YLR221C, strain rsa3, stronger effect = lower value 1.02 | S. cerevisiae deletion strains, locus YLR258W, strain gsy2, stronger effect = lower value 1 | S. cerevisiae deletion strains, locus YLR262C, strain YPT6 (second series), stronger effect = lower value 1.02 | S. cerevisiae deletion strains, locus YLR268W, strain sec22, stronger effect = lower value 1 | S. cerevisiae deletion strains, locus YLR320W, strain mms22, stronger effect = lower value 0.99 | S. cerevisiae deletion strains, locus YLR342W, strain FKS1, stronger effect = lower value 0.976 | S. cerevisiae deletion strains, locus YLR357W, strain rsc2, stronger effect = lower value 0.973 | S. cerevisiae deletion strains, locus YLR370C, strain arc18, stronger effect = lower value 0.997 | S. cerevisiae deletion strains, locus YLR371W, strain rom2, stronger effect = lower value 0.979 | S. cerevisiae deletion strains, locus YLR384C, strain iki3, stronger effect = lower value 0.993 | S. cerevisiae deletion strains, locus YLR418C, strain cdc73, stronger effect = lower value 0.973 | S. cerevisiae deletion strains, locus YML016C, strain PPZ1, stronger effect = lower value 1 | S. cerevisiae deletion strains, locus YML032C, strain rad52, stronger effect = lower value 0.997 | S. cerevisiae deletion strains, locus YML120C, strain ndi1, stronger effect = lower value 1.01 | S. cerevisiae deletion strains, locus YML124C, strain tub3, stronger effect = lower value 0.983 | S. cerevisiae deletion strains, locus YMR058W, strain fet3, stronger effect = lower value 0.996 | S. cerevisiae deletion strains, locus YMR078C, strain ctf18, stronger effect = lower value 0.969 | S. cerevisiae deletion strains, locus YMR125W, strain sto1, stronger effect = lower value 0.984 | S. cerevisiae deletion strains, locus YMR129W, stronger effect = lower value 0.987 | S. cerevisiae deletion strains, locus YMR205C, strain PFK2, stronger effect = lower value 1 | S. cerevisiae deletion strains, locus YMR223W, strain ubp8, stronger effect = lower value 0.979 | S. cerevisiae deletion strains, locus YMR231W, strain pep5, stronger effect = lower value 0.998 | S. cerevisiae deletion strains, locus YMR263W, strain SAP30, stronger effect = lower value 0.976 | S. cerevisiae deletion strains, locus YMR307W, strain GAS1, stronger effect = lower value 1.23 | S. cerevisiae deletion strains, locus YNL067W, strain RPL9B, stronger effect = lower value 0.974 | S. cerevisiae deletion strains, locus YNL071W, strain lat1, stronger effect = lower value 0.996 | S. cerevisiae deletion strains, locus YNL183C, strain NPR1, stronger effect = lower value 0.975 | S. cerevisiae deletion strains, locus YNL209W, strain ssb2, stronger effect = lower value 0.983 | S. cerevisiae deletion strains, locus YNL233W, strain BNI4, stronger effect = lower value 0.99 | S. cerevisiae deletion strains, locus YNL248C, strain rpa49, stronger effect = lower value 1 | S. cerevisiae deletion strains, locus YNL250W, strain rad50, stronger effect = lower value 0.955 | S. cerevisiae deletion strains, locus YNL271C, strain bni1, stronger effect = lower value 0.983 | S. cerevisiae deletion strains, locus YNL298W, strain CLA4, stronger effect = lower value 0.972 | S. cerevisiae deletion strains, locus YNL307C, strain MCK1, stronger effect = lower value 0.989 | S. cerevisiae deletion strains, locus YNL322C, strain KRE1 (second series), stronger effect = lower value 0.987 | S. cerevisiae deletion strains, locus YNL322C, strain KRE1, stronger effect = lower value 0.987 | S. cerevisiae deletion strains, locus YNR049C, strain mso1, stronger effect = lower value 0.983 | S. cerevisiae deletion strains, locus YNR052C, strain pop2, stronger effect = lower value 0.962 | S. cerevisiae deletion strains, locus YOL006C, strain TOP1, stronger effect = lower value 1.14 | S. cerevisiae deletion strains, locus YOL012C, strain htz1 0.991 | S. cerevisiae deletion strains, locus YOL147C, strain pex11, stronger effect = lower value 0.978 | S. cerevisiae deletion strains, locus YOR001W, strain rrp6, stronger effect = lower value 0.999 | S. cerevisiae deletion strains, locus YOR061W, strain CKA2, stronger effect = lower value 0.996 | S. cerevisiae deletion strains, locus YOR069W, strain VPS5, stronger effect = lower value 0.983 | S. cerevisiae deletion strains, locus YOR070C, strain gyp1, stronger effect = lower value 0.965 | S. cerevisiae deletion strains, locus YOR080W, strain dia2, stronger effect = lower value 0.996 | S. cerevisiae deletion strains, locus YOR083W, strain WHI5, stronger effect = lower value 0.992 | S. cerevisiae deletion strains, locus YOR106W, strain vam3, stronger effect = lower value 0.983 | S. cerevisiae deletion strains, locus YOR136W, strain idh2, stronger effect = lower value 0.992 | S. cerevisiae deletion strains, locus YOR144C, strain elg1, stronger effect = lower value 0.988 | S. cerevisiae deletion strains, locus YOR184W, strain ser1, stronger effect = lower value 1.03 | S. cerevisiae deletion strains, locus YOR231W, strain MKK1, stronger effect = lower value 0.998 | S. cerevisiae deletion strains, locus YOR265W, strain rbl2, stronger effect = lower value 0.995 | S. cerevisiae deletion strains, locus YOR270C, strain vph1, stronger effect = lower value 1.03 | S. cerevisiae deletion strains, locus YOR290C, strain snf2, stronger effect = lower value 1.01 | S. cerevisiae deletion strains, locus YOR316C, strain cot1, stronger effect = lower value 0.962 | S. cerevisiae deletion strains, locus YPL051W, strain arl3, stronger effect = lower value 0.997 | S. cerevisiae deletion strains, locus YPL078C, strain atp4, stronger effect = lower value 1 | S. cerevisiae deletion strains, locus YPL106C, strain sse1, stronger effect = lower value 0.972 | S. cerevisiae deletion strains, locus YPL240C, strain hsp82, stronger effect = lower value 0.977 | S. cerevisiae deletion strains, locus YPL256C, strain CLN2, stronger effect = lower value 0.999 | S. cerevisiae deletion strains, locus YPR119W, strain clb2, stronger effect = lower value 0.979 | S. cerevisiae deletion strains, locus YPR141C, strain kar3, stronger effect = lower value 0.951 | S. cerevisiae deletion strains, locus YPR163C, strain tif3, stronger effect = lower value 0.959 | S. cerevisiae deletion strains, locus YPR167C, strain met16, stronger effect = lower value 0.985 | S. cerevisiae deletion strains, strain wtn01, stronger effect = lower value 1.01 | S. cerevisiae strains, strain wild type, stronger effect = lower value 1.01

— PubChem BioAssay AID1159580 (chemical genetic matrix, 2015)
